Measurements: PubChem BioAssay AID623870 (Broad Institute, 2012)
Screen size: about 390,000 compounds; about 2,600 (0.67%) were called active. The sample holds actives, similar compounds and a random draw of the others, so the mix is not that of the screen. A number with no mark means an inactive call.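 The calls were made as follows: active = mean inhibition of replicates at least 50% and at least half of replicates each reaching 50%; inconclusive = half or more replicates reach 50% but mean below 50%; inactive = the rest.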

Molecular target: Transforming acidic coiled-coil-containing protein 3 (Homo sapiens) (UniProt Q9Y6A5)
Test: disruptors of ARNT/TACC3 protein interaction, primary screen, biochemical, AlphaScreen, single concentration (AID 623870);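 also: 0% = complete ARNT plus TACC3 wells and 100% = ARNT alone without TACC3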
Details: AlphaScreen His-ARNT PAS-B/GST-TACC3 binding, luminescence; at 9.99 µM; hits give high values; TACC3 fragment carries E629A point mutation

Structure (SMILES) | inhibition
COc1ccc(Cl)cc1NC(=O)c1cccc(N2C(=O)C3CC=CCC3C2=O)c1 (stereo not drawn) | 3.74%
O=C(NCCCn1ccnc1)C(=O)NCC1OCCN1S(=O)(=O)c1cc(F)ccc1F (stereo not drawn) | 60.2% (active)
O=C(Nc1cc(F)ccc1F)N1C[C@H]2[C@@H](c3ccccc31)[C@@H](CO)N2CC1CCCC1 | -1.12%
CO[C@@H]1CN(C)C(=O)c2cc(NC(=O)C3CCC3)ccc2OC[C@H](C)N(Cc2ccccn2)C[C@H]1C | 2.51%
COc1ccccc1NC(=O)N[C@H]1CC[C@H](CCNC(=O)Cc2ccccn2)O[C@@H]1CO | 6.44%
CC(C(=O)Nc1ccc(O)c(C(=O)O)c1)N1C(=O)/C(=C/c2cccs2)SC1=S (stereo not drawn) | 55.9% (active)
Cc1noc(C)c1NC(=O)Nc1ccc2c(c1)CC(=O)N([C@@H](C)CO)C[C@@H](C)[C@H](CN(C)Cc1ccc(Oc3ccccc3)cc1)O2 | 15.6%
CCNC(=O)C[C@H]1CC[C@@H](NC(=O)C2CCOCC2)[C@@H](CO)O1 | -5.26%
C[C@H]1CN([C@@H](C)CO)C(=O)c2c(c3ccccc3n2C)-c2ccccc2CO[C@H]1CN(C)S(=O)(=O)c1ccc(C#N)cc1 | 11.3%
CO[C@H]1CN(C)C(=O)c2cc(NS(=O)(=O)CC(F)(F)F)ccc2OC[C@@H](C)N(C(=O)c2ccc3c(c2)OCO3)C[C@@H]1C | 8.14%
COc1cc(NC(=O)CSc2ccc(-c3cccnc3)nn2)cc(OC)c1 | -3.2%
Cc1ncc(CO)c(/C=N/NC(=O)c2cccc(S(=O)(=O)N3CCCC3)c2)c1O | 75.9% (active)
C[C@@H]1CCCCO[C@H](CN(C)C(=O)CCC(F)(F)F)[C@@H](C)CN([C@@H](C)CO)C(=O)c2cc(NC(=O)c3ccncc3)ccc2O1 | 11%
CO[C@@H]1CN(C)C(=O)c2ccc(NC(=O)Nc3ccccc3)cc2OC[C@H](C)N(C(=O)CC2CC2)C[C@@H]1C | -5.39%
c1ccc(-c2noc(-c3cccs3)n2)nc1 | 48.9% (active)
C[C@@H]1CN([C@@H](C)CO)C(=O)c2cc(C#CC3CCCCC3)cnc2O[C@H]1CN(C)S(=O)(=O)c1ccccc1 | 10.2%
CC(=O)N1[C@@H](CO)[C@H](c2ccccc2)[C@@H]1CN(C)C(=O)CN1CCOCC1 | -11.7%
CN(C[C@@H]1[C@H](c2ccccc2)[C@@H](CO)N1Cc1ccccn1)S(C)(=O)=O | 29.6%
CCOc1cccc(/C=N/N2C(=O)CSC2=S)c1O | 59.8% (active)
Cc1cc(C(=O)NC2CCN(Cc3ccccc3)CC2)n[nH]1 | -0.213%
CO[C@@H]1CN(C)C(=O)c2cc(NC(=O)C3CCOCC3)ccc2OC[C@H](C)N(Cc2cccnc2)C[C@@H]1C | -4.7%
CN(C)C(=O)c1cccc(-c2ccc3c(c2)[C@H]2[C@H](CCN2S(=O)(=O)c2cn(C)cn2)[C@@H](CO)N3)c1 | 0.583%
CN(c1ccccc1)S(=O)(=O)c1ccc(C(=O)N2CCN(c3ccccc3Cl)CC2)cc1 | -20.3%
COc1ccc(S(=O)(=O)N(C)C[C@@H]2OCc3ccccc3-c3ccccc3C(=O)N([C@@H](C)CO)C[C@@H]2C)cc1 | -0.955%
CCN(CC)c1ccc(/C=N/Nc2nc(C)cc(C)n2)c(O)c1 | 69.4% (active)

Structure (SMILES) | inhibition
Cc1cc(C)nc(N2C(=O)CC(Cc3ccccc3)C2=O)n1 (stereo not drawn) | -0.771%
C[C@@H]1CN([C@H](C)CO)C(=O)c2cc(NS(=O)(=O)c3ccccc3)ccc2O[C@H]1CN(C)S(=O)(=O)c1cccs1 | 0.265%
CC(NC(=O)COc1cccnc1[N+](=O)[O-])c1ccc(Cl)cc1Cl (stereo not drawn) | 1.05%
Cn1c(SCC(=O)C(C)(C)C)nnc1-c1ccccn1 | 13.6%
CN(C)C(=O)C[C@@H]1CC[C@H](NC(=O)NC2CCCCC2)[C@@H](CO)O1 | -17%
C[C@H](CO)N1C[C@H](C)[C@H](CN(C)CC2CC2)OCCCC[C@H](C)Oc2ccc(NS(=O)(=O)c3cccs3)cc2C1=O | -8.86%
COc1ccccc1-c1cn(CC[C@@H]2CC[C@@H](NC(=O)c3ccccc3F)[C@H](CO)O2)nn1 | 1.05%
CC[C@H](C)[C@@H](C(=O)N1CCNCC1)n1cc([C@@H](N)Cc2ccc(O)cc2)nn1 | -3.75%
CCc1n[nH]c(=S)n1/N=C/c1c[nH]c2ccc(Br)cc12 | -4.96%
COc1cc(C2C(C(=O)Nc3ccccc3OC)=C(C)Nc3ncnn32)ccc1O (stereo not drawn) | 7.59%
C[C@@H](NC(=O)C[C@@H]1C[C@H]2c3cc(NC(=O)C4CCC4)ccc3O[C@H]2[C@@H](CO)O1)c1ccccc1 | -9.96%
COc1ccc(C)cc1NC(=O)CSc1nnc2ccc(-c3ccccn3)nn12 | 12.1%
C[C@@H]1CN([C@H](C)CO)C(=O)c2c(c3ccccc3n2C)-c2ccccc2CO[C@@H]1CN(C)C(=O)Nc1ccccc1 | 6.33%
CC(C)c1ccc(Cc2nnc(NCCCO)[nH]c2=O)cc1 | -6.28%
Cc1ccc(S(=O)(=O)N(C)C[C@@H]2OCCCC[C@@H](C)Oc3ccc(NC(=O)C4CCCCC4)cc3C(=O)N([C@H](C)CO)C[C@H]2C)cc1 | -8.72%
O=C(Nc1ccc(S(=O)(=O)N2CCOCC2)cc1)c1ccc2ncsc2c1 | 8.14%
O=C(COC(=O)c1ccc([N+](=O)[O-])o1)NC12CC3CC(CC(C3)C1)C2 | 31.3% (active)
CCNC(=O)C[C@H]1CC[C@@H]2[C@H](COc3ccc(NC(=O)Nc4cccc(Cl)c4)cc3C(=O)N2C)O1 | 4.93%
Cc1noc(C)c1NC(=O)Nc1ccc2c(c1)C(=O)N([C@@H](C)CO)C[C@H](C)[C@@H](CN(C)Cc1ccncc1)OCCCC[C@@H](C)O2 | -0.402%
CNC(=O)C[C@H]1CC[C@H]2[C@H](COc3ccc(NC(=O)c4cc(C)on4)cc3C(=O)N2C)O1 | 8.66% (active)
C/C=C/c1cnc2c(c1)C(=O)N([C@H](C)CO)C[C@H](C)[C@@H](CN(C)S(=O)(=O)c1ccccc1F)O2 | -4.04%
CCCNC(=O)C[C@@H]1CC[C@H]2[C@H](COc3ccc(NC(=O)CCC)cc3C(=O)N2C)O1 | -12.3%
O=C(C[C@@H]1C[C@@H]2c3cc(NC(=O)c4ccc5c(c4)OCO5)ccc3O[C@@H]2[C@@H](CO)O1)NCC1CC1 | -5.9%
C[C@H](CO)N1C[C@H](C)[C@H](CN(C)Cc2ccncc2)Oc2ncc(C#CCC3CCCCC3)cc2C1=O | -1.21%
C/C(=N\Nc1nc(N2CCOCC2)nc(N2CCOCC2)n1)c1ccc([N+](=O)[O-])cc1 | 15.4%

Structure (SMILES) | inhibition
C[C@@H](O)C#Cc1cnc2c(c1)C(=O)N([C@@H](C)CO)C[C@H](C)[C@H](CN(C)Cc1cncnc1)O2 | -0.882%
CC(=O)/C(=N\Nc1ccc(Cl)cc1Cl)Sc1cccc2cccnc12 | 61.1% (active)
O=C(COC(=O)CCCN1C(=O)c2cccc3cccc(c23)C1=O)NC1CCS(=O)(=O)C1 (stereo not drawn) | 7.07%
CC(NC(=O)c1ccco1)C(=O)Nc1nc(-c2ccccn2)cs1 (stereo not drawn) | 65.4% (active)
CCN(CC)c1ccc(/C=N/NC(=O)CNC(=O)c2cccs2)cc1 | -3.55%
CNC(=S)N/N=C/c1ccc(N2CCOCC2)s1 | 46.8% (active)
NC(=O)C1CCN(C(=O)COc2cccc3cccnc23)CC1 | -5.01%
COc1cccc(C(CC(=O)NCCN2CCOCC2)NS(=O)(=O)c2ccc(C)cc2)c1OC (stereo not drawn) | -9.59%
O=C(Cc1ccncc1)NCC[C@H]1CC[C@@H](NC(=O)Nc2ccc(Cl)cc2)[C@@H](CO)O1 | 13.7%
Cc1ccc(S(=O)(=O)N2CCCC2CO)cc1 (stereo not drawn) | -6.07%
COc1ccc(S(=O)(=O)Nc2ccc3c(c2)CC(=O)N([C@H](C)CO)C[C@H](C)[C@H](CN(C)CC2CC2)O3)cc1 | -8.43%
COCC#Cc1cnc2c(c1)C(=O)N([C@@H](C)CO)C[C@@H](C)[C@H](CN(C)C(=O)c1cnccn1)O2 | 4.05%
Cc1ccc(S(=O)(=O)N2CC(C)N(S(C)(=O)=O)C2)cc1 (stereo not drawn) | -0.994%
O=c1nc2s/c(=C\c3ccco3)c(=O)n2nc1Cc1ccccc1 | 67.7% (active)
CC(Nc1nc(C(F)(F)F)nc2ccccc12)c1cccs1 (stereo not drawn) | -5.59%
Cc1ccsc1/C=N/n1c(=S)[nH]nc(C)c1=O | 65.9% (active)
O=C(C[C@@H]1CC[C@H]2[C@@H](COC[C@@H](O)CN2C(=O)Nc2ccc(F)cc2)O1)NCC1CC1 | 1.68%
CO[C@H]1CN(C)C(=O)c2cc(NC(=O)Nc3cccc(F)c3)ccc2OC[C@H](C)N(C(C)=O)C[C@H]1C | 28%
COc1ccccc1S(=O)(=O)N[C@@H]1C=C[C@H](CC(=O)N2CCOCC2)O[C@@H]1CO | -20.1%
CC[C@]1(O)CC2CN(CCc3c([nH]c4ccccc34)[C@@](C(=O)OC)(c3cc4c(cc3OC)N(C=O)[C@H]3[C@@](O)(C(=O)OC)[C@H](OC(C)=O)[C@]5(CC)C=CCN6CC[C@]43[C@@H]65)C2)C1 (stereo partly drawn) | 52.9% (active)
C=CCNC(=S)N/N=C/c1ccc(C)s1 | 3.54%
N#C[C@@H]1[C@@H](c2ccc(-c3cccnc3)cc2)[C@H](CO)N1C(=O)Nc1ccc(F)cc1 | -8.19%
CCOC(=O)C1CCN(S(=O)(=O)c2c(C)noc2C)CC1 | -6.32%
